Compounds with a hit are over-represented: about 3.8% of the library has one in this group of screens.
ADAM17 inh: ADAM17 inhibitors, primary screen, biochemical, QFRET; Disintegrin and metalloproteinase domain-containing protein 17 (Homo sapiens), P78536; inhibition, % at 6.95 µM; actives 0.83% (n = 370,000); recombinant ADAM17, EDANS/DABCYL FRET peptide cleavage; AID 720648, 2013;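 active = inhibition above the mean of compounds lying between control limits plus 3 SD, set per campaign, cut at about 8.5% in these data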;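 note: 0% = DMSO-only wells as the low control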
ADAM10 inh: human ADAM10 inhibitors, primary screen, biochemical, QFRET, HTS | Disintegrin and metalloproteinase domain-containing protein 10 (Homo sapiens), O14672 | recombinant ADAM10, EDANS/DABCYL FRET peptide cleavage, 3 h | inhibition, % at 7 µM | actives 0.62% (n = 370,000) | AID 720582, 2013;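 active = inhibition above a per-campaign cutoff equal to the mean of compounds falling between control-based bounds plus 3 SD, cut at about 20% in these data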;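 note: 0% = DMSO wells while the 100% control is not disclosed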
FGF22 binding: binders of human FGF22 protein, primary screen, FGF22 synaptogenesis inhibitor project, biophysical, thermal shift, single point; Fibroblast growth factor 22 (Homo sapiens), Q9HCT0; recombinant FGF22 thermal shift, SYPRO orange fluorescence; percent of sucrose octasulfate shift, DMSO zero; activity (Tm shift, normalised), % at 9.99 µM; actives 1.5% (n = 340,000); AID 651658, 2012;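 active = mean Tm shift, scaled 0 neutral to 100 positive control, at about 1.3% or above, every replicate too, limit read from the data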
Target sequence (Q9HCT0 whole entry, looked up): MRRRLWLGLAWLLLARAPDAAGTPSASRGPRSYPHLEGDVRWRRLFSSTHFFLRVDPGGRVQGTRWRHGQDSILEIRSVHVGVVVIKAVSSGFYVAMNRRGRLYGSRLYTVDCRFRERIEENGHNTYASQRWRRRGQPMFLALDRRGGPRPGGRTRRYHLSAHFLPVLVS
Ecoli rRNA inh: reduced GFP signal of wild-type E. coli, primary screen, bacterial rRNA inhibitor project, GFP/RFP fluorescence, OD600, single point; GFP signal change (wild-type ribosome), % (concentration not given with the values); AID 720706, 2013; E. coli WT GFP vs humanized-ribosome RFP mutants, 24 h; stronger effect = lower value; DMSO median 0, no signal -100; actives 1.6% (n = 350,000);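 active = significant combined selectivity score with lowered wild-type GFP, culture density cut under 30%, mutant RFP and density less affected; inactive = any of these conditions unmet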
KLK7 zymogen act: proKLK7 zymogen activators, primary screen, biochemical, fluorescence intensity; actives 0.9% (n = 370,000); activation, % at 7 µM; purified proKLK7, EDANS-DABCYL substrate fluorescence; 100% is mature enzyme control, 0% vehicle;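 active = activation above the mean of all tested compounds plus 3 SD, computed per campaign excluding outliers beyond control limits, cut at about 13% in these data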
Target sequence (P49862 whole entry, looked up): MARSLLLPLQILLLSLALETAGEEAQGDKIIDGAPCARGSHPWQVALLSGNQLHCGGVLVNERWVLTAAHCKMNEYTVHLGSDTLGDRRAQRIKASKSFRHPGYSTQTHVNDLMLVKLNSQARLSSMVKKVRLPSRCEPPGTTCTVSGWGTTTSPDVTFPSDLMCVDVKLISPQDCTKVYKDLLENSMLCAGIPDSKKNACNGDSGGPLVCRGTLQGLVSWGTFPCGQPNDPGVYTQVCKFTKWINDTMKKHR
KLK7 act conf: proKLK7 zymogen activators, confirmation, biochemical, fluorescence intensity, triplicate. AID 686949, 2013. shares compounds with KLK7 zymogen act. purified proKLK7, EDANS-DABCYL substrate fluorescence; scaled: vehicle 0, mature enzyme 100. activation, % at 7 µM. actives 68% (n = 3,200);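 active = activation, as change over the incubation, above the mean of all tested compounds plus 3 SD, cut at about 13% in these data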
EDANS interfere: EDANS-DABCYL substrate optical interference, artefact control for kallikrein-7 zymogen activator project, biochemical, fluorescence intensity, high throughput | actives 80% (n = 3,200) | shares compounds with KLK7 zymogen act | activation, % at 7 µM | AID 686952, 2013 | no enzyme, 4 h; solvent 0%, active enzyme control 100%;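 active = activation above the all-compound mean plus 3 SD, ignoring values outside control-based bounds, cut at about 4.8% in these data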;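 note: value is the 4 h activation minus the activation read at time zero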
EDANS interf: EDANS fluorescence interference in dose response, no enzyme; shares compounds with KLK7 zymogen act; EDANS-DABCYL peptide fluorescence interference; EC50, µM; actives 20% (n = 250); AID 720493;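 active = compounds that raise the fluorescence signal in this interference counterscreen, with EC50 at or below 10 µM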;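 note: intact quenched peptide substrate alone read at 355 nm excitation and 520 nm emission; signal is fluorescence gain from T0 to T4 after four hours at room temperature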
An asterisk follows results filed as active; i = inactive; / = no result given.

SMILES	ADAM17 inh	ADAM10 inh	FGF22 binding	Ecoli rRNA inh	KLK7 zymogen act	KLK7 act conf	EDANS interfere	others
COc1ccc2c3c(n(C)c2c1)[C@H](CO)N(Cc1ccccc1F)CC31CCN(C(=O)C2CCC2)CC1	/	/	-0.2	-0.7	/	/	/
CC[C@H]1C(c2ccc(F)cc2)=NN(c2ccccc2)[C@@H]1CO	i	i	-0.3	-40.2	21.9*	-93.6	-120.4
CCCC(NC(=O)CCc1c(C)c2cc3c(C)c(C)oc3cc2oc1=O)C(=O)NC(Cc1ccc(Cl)cc1)C(=O)O (stereo unspecified)	-97.0	-339.5	-0.2	1.8	4.2	/	/
Cc1ccc(S[C@]2(C(=O)NC(C)C)CC(=O)N(C3CCCCC3)[C@@H]2c2ccc(CO)cc2I)cc1	/	/	-0.7	/	/	/	/
CCN(CC(O)CON=C1c2ccccc2-c2ccccc21)S(=O)(=O)c1ccc(Cl)cc1 (stereo unspecified)	6.5	15.1	/	/	-2.7	/	/
Nc1ccc(-c2nc3c(Cl)cc(N)cc3[nH]2)cc1	i	i	/	/	41.8*	79.0*	68.7*
Cc1c(CC(=O)NCC(=O)NCC(=O)N[C@@H](Cc2ccccc2)C(=O)O)c(=O)oc2c(C)c(O)ccc12	i	i	0.4	/	71.9*	61.4*	73.6*
COc1ccc(-c2oc3c4c2C(=O)OCCOC4CCC3)cc1 (stereo unspecified)	-200.3	i	-0.2	-2.2	14.9*	7.0	7.8*
COc1ccc(-c2cc3ccc(O)cc3oc2=O)cc1	i	i	-0.1	-17.1	53.0*	75.3*	74.1*
O=C(C[C@H]1CC[C@@H](NS(=O)(=O)c2ccc(F)cc2)[C@@H](CO)O1)NCc1ccccc1F	/	/	/	-4.0	/	/	/
CCc1cc2c(CN3CCN(C)CC3)cc(=O)oc2cc1O	i	i	/	/	77.9*	67.7*	74.7*
O=C(c1cnccn1)N1CC(=O)N2[C@H](CO)[C@H](c3ccc(C#CCc4ccccc4)cc3)[C@@H]2C1	/	/	1.2	1.4	/	/	/
CC(=O)Nc1ccc(N2CCOCC2)c(S(=O)(=O)Nc2ccccc2Cl)c1	-0.4	2.4	0.3	1.3	0.8	/	/
COC(=O)c1cc(-c2ccc(C(C)=O)cc2)c(=O)n2c1CCC2	-278.3	i	/	/	39.4*	71.9*	71.2*
CCOc1c2ccc(C(=O)NCc3ccc4c(c3)OCO4)cc2nn1CCOC	-210.0	i	0.1	4.7	13.1*	-13.6	-19.2
O=C(Cc1ccc([N+](=O)[O-])cc1)NCc1ccccc1Cl	4.4	4.3	-0.1	/	40.1*	-0.7	-1.2
COc1cc2c(cc1OC)C(C1C(=O)CC(C)CC1=O)N(C(=O)CCl)CC2 (stereo unspecified)	-221.7	i	0.1	18.6	213.2*	8.8	9.7*
CO[C@H]1CN(C)C(=O)c2cc(NC(=O)CC(F)(F)F)ccc2OC[C@@H](C)NC[C@H]1C	/	/	/	-0.3	/	/	/
CCN(c1ccc(OC)cc1)S(=O)(=O)c1cc(-c2cc(C)no2)ccc1C(C)C	0.8	12.0	0.1	-3.4	0.7	/	/
Nc1ccc2c(c1)nnn2-c1ccccc1	-166.4	i	0.2	3.5	31.0*	44.5*	44.1*
O=C(Nc1ccc(S(=O)(=O)Nc2ccccc2)cc1)C1CC1	0.1	-2.6	-0.2	-1.1	-0.4	/	/
O=C(C1CC1)N1CC(=O)N2[C@H](CO)[C@H](c3ccc(Br)cc3)[C@H]2C1	/	/	/	0.8	/	/	/
CC(=O)Oc1ccc2cc(-c3nc4ccccc4n3C)c(=O)oc2c1	i	i	/	/	38.7*	75.7*	79.5*
